We go through 1 compound from PubChem BioAssay AID2284088 (EPA ToxCast).

Broadly, the AC50 is the concentration giving half of the maximal activity seen.

Activity calls are given as the source filed them. How the source made its calls: active means hit-call score of the fitted dose curve at least 0.9, where 1 is the maximum; inactive means score below 0.9.

Chain of human FLT4 Receptor Tyrosine Kinase, FLT4 (gene 2324) (P35916 whole entry, looked up): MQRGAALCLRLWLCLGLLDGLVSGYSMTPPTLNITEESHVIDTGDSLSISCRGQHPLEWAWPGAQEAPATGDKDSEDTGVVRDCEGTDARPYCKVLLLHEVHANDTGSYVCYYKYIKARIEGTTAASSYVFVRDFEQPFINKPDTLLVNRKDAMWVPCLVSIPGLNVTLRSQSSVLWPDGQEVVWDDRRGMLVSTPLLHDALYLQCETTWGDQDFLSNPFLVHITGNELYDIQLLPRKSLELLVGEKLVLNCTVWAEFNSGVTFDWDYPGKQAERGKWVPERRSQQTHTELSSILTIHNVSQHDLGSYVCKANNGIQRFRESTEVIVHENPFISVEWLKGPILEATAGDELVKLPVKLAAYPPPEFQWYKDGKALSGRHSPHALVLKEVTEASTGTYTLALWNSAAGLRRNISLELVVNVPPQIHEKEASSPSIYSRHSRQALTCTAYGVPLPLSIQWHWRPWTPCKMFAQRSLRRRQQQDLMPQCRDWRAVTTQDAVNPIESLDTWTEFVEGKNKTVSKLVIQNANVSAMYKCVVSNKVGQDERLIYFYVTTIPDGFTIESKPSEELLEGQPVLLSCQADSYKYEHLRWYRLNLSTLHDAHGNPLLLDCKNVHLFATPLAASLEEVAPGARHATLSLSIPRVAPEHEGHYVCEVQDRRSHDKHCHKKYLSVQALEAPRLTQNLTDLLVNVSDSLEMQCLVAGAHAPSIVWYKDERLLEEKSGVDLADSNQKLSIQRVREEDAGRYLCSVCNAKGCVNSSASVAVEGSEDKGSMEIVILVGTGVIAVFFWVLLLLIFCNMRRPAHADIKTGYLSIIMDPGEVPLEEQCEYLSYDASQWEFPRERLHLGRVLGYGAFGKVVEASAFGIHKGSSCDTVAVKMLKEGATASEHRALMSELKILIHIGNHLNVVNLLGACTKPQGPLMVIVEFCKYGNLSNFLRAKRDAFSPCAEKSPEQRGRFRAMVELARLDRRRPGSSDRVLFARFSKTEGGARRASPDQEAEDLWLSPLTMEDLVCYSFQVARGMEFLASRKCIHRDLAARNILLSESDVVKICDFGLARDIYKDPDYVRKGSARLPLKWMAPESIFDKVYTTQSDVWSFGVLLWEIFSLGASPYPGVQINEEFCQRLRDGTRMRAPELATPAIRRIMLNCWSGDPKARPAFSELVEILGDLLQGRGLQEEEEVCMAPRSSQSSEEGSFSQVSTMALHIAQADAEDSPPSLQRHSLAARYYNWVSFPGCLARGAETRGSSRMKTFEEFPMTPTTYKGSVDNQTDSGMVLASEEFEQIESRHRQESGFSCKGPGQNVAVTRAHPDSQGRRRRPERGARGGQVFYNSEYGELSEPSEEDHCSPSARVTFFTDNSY

The assay addresses human FLT4 Receptor Tyrosine Kinase, FLT4 (gene 2324) (UniProt P35916). Put plainly: ERF_FR_ENZ_hFLT4: Eurofins (ERF) Enzymatic Radiometric [Km ATP] KinaseProfiler LeadHunter Assay for human FLT4 Receptor Tyrosine Kinase. As for the experimental part:
ERF_FR_ENZ_hFLT4 is a biochemical, single-readout assay that uses extracted gene-proteins in a cell-free assay. Measurements were taken 1.5 hour after chemical dosing in a 96-well plate. See FLT4 Human RTK Kinase Enzymatic LANCE Assay [Km ATP], Cerep.ERF_FR_ENZ_hFLT4 is an assay component calculated from the ERF_FR_ENZ_hFLT4 assay. It is designed to measure enzyme activity using a type of enzyme reporter as detected by fluorescence intensity with LANCE technology.Data from the assay component ERF_FR_ENZ_hFLT4 was analyzed at the assay endpoint, ERF_FR_ENZ_hFLT4, in the positive analysis fitting direction relative to DMSO as the negative control and baseline of activity. Using a type of enzyme reporter, loss-of-signal activity can be used to understand changes in enzymatic activity as they relate to gene FLT4. To generalize the intended target to other relatable targets, this assay endpoint is annotated to the kinase intended target family, where the subfamily is receptor tyrosine kinase.
Flt4 (h) is incubated with 8 mM MOPS pH 7.0, 0.2 mM EDTA, 500 uM […], 10 mM MgAcetate and [gamma-33P]-ATP (specific activity and concentration as required). The reaction is initiated by the addition of the Mg/ATP mix. After incubation for 40 minutes at room temperature, the reaction is stopped by the addition of phosphoric acid to a concentration of 0.5%. […]
Take `O=C(/C=C/c1ccc(O)cc1)CC(=O)/C=C/c1ccc(O)cc1`: the AC50 was 1910 nM (active).
